Compound activity deposited in PubChem BioAssay by several laboratories.
Rows were chosen to be rich in hits. Some 2.5% of all compounds tested hit in one or more screens of this group.
Mcl1-Noxa inh: Mcl-1/Noxa binding inhibitors, primary screen, biochemical, TR-FRET, 1536-well; 220,000 tested, 1.5% active; Induced myeloid leukemia cell differentiation protein Mcl-1 (Homo sapiens), Q07820; TR-FRET Mcl-1/Noxa peptide binding, 2 h; inhibition, % at 21.7 µM;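 active means compounds that cut the protein-peptide binding signal by more than 50% relative to plate controls in a single-dose test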;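 further: His-tagged Mcl-1 with rhodamine Noxa BH3 peptide and terbium anti-His antibody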
Target sequence (Q07820 whole entry, looked up): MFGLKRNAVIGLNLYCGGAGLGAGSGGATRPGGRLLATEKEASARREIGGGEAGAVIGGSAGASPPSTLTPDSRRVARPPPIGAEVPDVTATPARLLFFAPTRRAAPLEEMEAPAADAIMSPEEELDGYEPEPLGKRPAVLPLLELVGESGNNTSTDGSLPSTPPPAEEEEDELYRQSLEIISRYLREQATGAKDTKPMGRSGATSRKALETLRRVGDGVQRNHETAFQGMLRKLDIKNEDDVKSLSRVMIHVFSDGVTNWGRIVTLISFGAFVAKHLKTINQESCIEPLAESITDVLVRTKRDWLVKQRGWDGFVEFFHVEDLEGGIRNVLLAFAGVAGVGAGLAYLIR
14-3-3 Bad PPI: inhibitors of 14-3-3 zeta/Bad binding, primary screen, biochemical, TR-FRET, bovine 14-3-3 zeta; inhibition, % at 21.7 µM; 14-3-3 protein zeta/delta (Bos taurus), P63103; AID 781, 2007; TR-FRET 14-3-3zeta/Dy647-pBad peptide displacement, 1 h; 220,000 tested, 0.71% active;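 active means inhibition above about 70%, limit read from the data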
Mcl-1 Bim block: inhibitors of Bim peptide binding to Mcl-1, primary screen, biochemical, bead-based flow cytometry, multiplex | 190,000 tested, 0.1% active | inhibition, % at 10 µM | Induced myeloid leukemia cell differentiation protein Mcl-1 (Homo sapiens), Q07820 | Bim peptide-Mcl-1 binding; in the data active means inhibition above about 40%
Mcl1 Bid PPI: Mcl-1/Bid binding inhibitors, primary screen, biochemical, TR-FRET, 1536-well | 220,000 tested, 0.97% active | AID 1021, 2008 | TR-FRET Mcl-1/Bid-Dy647 peptide binding | inhibition, % at 21.7 µM;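 active means compounds that cut the binding signal by more than half at the single screening dose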;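 further: His-tagged Mcl-1 with europium anti-His antibody binding Bid BH3 peptide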
MCL1-BIM inh: inhibitors of MCL1 binding to BIM-BH3, primary screen, biochemical, fluorescence polarization. Induced myeloid leukemia cell differentiation protein Mcl-1 (Homo sapiens), Q07820. GST-MCL1 / FITC-Bim-BH3 fluorescence polarization. inhibition, % at 10.9 µM. 320,000 tested, 0.68% active. AID 2057, 2009;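 active means inhibition above the mean inhibition of all tested compounds plus 3 SD, set per campaign, cut at about 40% in these data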;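 further: higher means more loss of mP so more displacement of Bim peptide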
Bcl-xL conf: Bcl-xL inhibitors blocking Bim BH3 binding, confirmation, counter-screen for MCL1 inhibitor project, biochemical, fluorescence polarization; shares compounds with MCL1-BIM inh; GST-Bcl-xL / FITC-Bim BH3 peptide FP binding; inhibition, % at 10.9 µM; 1,700 tested, 54% active; AID 2166, 2009;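 active means inhibition above a cutoff equal to the mean inhibition of all tested compounds plus 3 SD, cut at about 30% in these data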
Target sequence (Q07817 whole entry, looked up): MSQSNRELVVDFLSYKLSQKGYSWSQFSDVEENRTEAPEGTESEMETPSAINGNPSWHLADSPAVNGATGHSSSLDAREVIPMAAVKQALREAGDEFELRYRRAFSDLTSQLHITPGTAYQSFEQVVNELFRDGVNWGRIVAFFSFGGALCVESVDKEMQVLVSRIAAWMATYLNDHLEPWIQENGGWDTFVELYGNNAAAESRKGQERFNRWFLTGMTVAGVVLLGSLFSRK
MCL1 BIM confirm: inhibitors of MCL1 binding to BIM-BH3, confirmation, biochemical, fluorescence polarization, triplicate | shares compounds with MCL1-BIM inh | GST-MCL1 / FITC-Bim-BH3 fluorescence polarization | inhibition, % at 10.9 µM | 1,700 tested, 61% active | AID 2168, 2009;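 active means inhibition above the average of all tested compounds plus 3 SD, cut at about 40% in these data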
Large screens that a line does not name were inactive (follow-up assays come after a bar, where shown).

Cc1oc(-c2cccs2)nc1CN1CCN(C(C)C)C(CCO)C1 (configuration not stated)	MCL1-BIM inh 48.7 | Bcl-xL conf inactive | MCL1 BIM confirm inactive
CCc1nc2c(cnn2-c2ccc(Cl)cc2)c(=O)n1-c1ccc(OC)cc1	none
COc1ccc(C2OC34CCCCC3C(C#N)(C#N)C2(C#N)C(=N)O4)cc1 (configuration not stated)	MCL1-BIM inh 155.2 | Bcl-xL conf 104.8 | MCL1 BIM confirm 134.9
Cc1c(Cl)cccc1NC(=O)CCS(=O)(=O)c1cccc2nonc12	none (no result: Mcl1-Noxa inh, 14-3-3 Bad PPI, Mcl-1 Bim block, Mcl1 Bid PPI)
Cn1c(=O)c(NCCc2ccccc2)c2c3c(cccc31)C(=O)c1ccccc1-2	MCL1-BIM inh active | Bcl-xL conf active | MCL1 BIM confirm active
CC(C)c1ccc(-c2nc3c([nH]2)c(=O)n(C)c(=O)n3C)cc1	none
Cc1cc(C(=O)CS(=O)(=O)c2ccc(Cl)cc2)cc(C)c1O	none (no result: Mcl1-Noxa inh, 14-3-3 Bad PPI, Mcl-1 Bim block, Mcl1 Bid PPI)
Cc1ccc(OCC(O)Cn2c3ccccc3c3ccccc32)cc1 (configuration not stated)	none
Cc1cc(=O)n2[nH]cnc2n1	none
CSc1nc(N(C)CCO)c2sc3nc(-c4ccco4)c4c(c3c2n1)CCC4	Mcl1-Noxa inh 103.1, Mcl1 Bid PPI 92.9, MCL1-BIM inh 75.1 | Bcl-xL conf 36.2 | MCL1 BIM confirm 75.9
Cc1nn(Cc2ccc(F)cc2)c(C)c1NC(=O)c1cc2ncc(Br)cn2n1	none
CCCC1OC23CCCCC2C(C#N)(C(=N)O3)C1(C#N)C#N (configuration not stated)	MCL1-BIM inh 55.9 | Bcl-xL conf inactive | MCL1 BIM confirm inactive
COc1ccccc1CNC(=O)CN1C(=O)c2cccc(N)c2C1=O	MCL1-BIM inh 107 (no result: Mcl1-Noxa inh, 14-3-3 Bad PPI, Mcl-1 Bim block, Mcl1 Bid PPI) | Bcl-xL conf 43 | MCL1 BIM confirm 54
CNc1nnc(Sc2ncccc2[N+](=O)[O-])s1	MCL1-BIM inh 62.5 (no result: Mcl-1 Bim block) | Bcl-xL conf inactive | MCL1 BIM confirm inactive
COc1ccc(C(CNC(=O)Nc2ccccc2)N2CCN(C)CC2)cc1 (configuration not stated)	MCL1-BIM inh 46 (no result: Mcl1-Noxa inh, 14-3-3 Bad PPI, Mcl-1 Bim block, Mcl1 Bid PPI) | Bcl-xL conf inactive | MCL1 BIM confirm inactive
Oc1ccc(/C=N/N2CCCCC2)c(O)c1O	MCL1-BIM inh 54 (no result: Mcl1-Noxa inh, 14-3-3 Bad PPI, Mcl-1 Bim block, Mcl1 Bid PPI) | Bcl-xL conf inactive | MCL1 BIM confirm inactive
CCC1CSC(Nc2ccc(C(=O)/C=C/c3ccc(Br)cc3)cc2)=N1 (configuration not stated)	none
CCn1cc(CN2CCC(n3nccc3NC(=O)c3ccccc3OC)CC2)cn1	none (no result: Mcl1-Noxa inh, 14-3-3 Bad PPI, Mcl-1 Bim block, Mcl1 Bid PPI)
CCSc1nnc(NC(=O)CCn2c(=O)oc3ccccc32)s1	none (no result: Mcl-1 Bim block)
Cc1ccc(-n2c(C)cc(-c3csc(N)n3)c2C)cc1	none
Nc1ccc2nc3c(=O)n(CCc4ccccc4)c(=O)[nH]c3nc2c1	MCL1-BIM inh active (no result: Mcl-1 Bim block) | Bcl-xL conf 182 | MCL1 BIM confirm active
O=C(CCc1ccc(S(=O)(=O)N2CCOCC2)cc1)N/N=C/c1ccc(O)c(O)c1O	Mcl1-Noxa inh 73, MCL1-BIM inh 46 | Bcl-xL conf inactive | MCL1 BIM confirm 59
Nc1ccc2nc3c(=O)n(C4CCCCC4)c(=O)[nH]c3nc2c1	MCL1-BIM inh active (no result: Mcl-1 Bim block) | Bcl-xL conf 191 | MCL1 BIM confirm active
N#C/C(=C\c1cccc([N+](=O)[O-])c1)C(=O)NCC1CCCO1 (configuration not stated)	MCL1-BIM inh 50 | Bcl-xL conf inactive | MCL1 BIM confirm inactive
Cc1ccc(Cn2nc3c(cc2=O)CCc2ccccc2-3)cc1	none
COc1cccc(NC(=O)CSc2nnc(-c3ccco3)c(-c3ccco3)n2)c1	MCL1-BIM inh 49 (no result: Mcl1-Noxa inh, 14-3-3 Bad PPI, Mcl-1 Bim block, Mcl1 Bid PPI) | Bcl-xL conf 35 | MCL1 BIM confirm 64
Cc1ccc(CNc2nc3ccc(C)cc3n3cnnc23)cc1	none
CCOC(CNC(=O)C(=O)Nc1cc2c3c(c1)CC(=O)N3CCC2)OCC	none (no result: Mcl1-Noxa inh, 14-3-3 Bad PPI, Mcl-1 Bim block, Mcl1 Bid PPI)
Cc1cc(C2(O)C(=O)Nc3ccccc32)ccc1F (configuration not stated)	MCL1-BIM inh 79 (no result: Mcl1-Noxa inh, 14-3-3 Bad PPI, Mcl-1 Bim block, Mcl1 Bid PPI) | Bcl-xL conf inactive | MCL1 BIM confirm inactive
Cc1ccc(C(=O)N/N=C/c2ccc(-c3ccc(Br)cc3[N+](=O)[O-])o2)o1	MCL1-BIM inh 62 (no result: Mcl1-Noxa inh, 14-3-3 Bad PPI, Mcl-1 Bim block, Mcl1 Bid PPI) | Bcl-xL conf inactive | MCL1 BIM confirm inactive
Nc1ccc2nn(-c3ccccc3)nc2c1	none (no result: MCL1-BIM inh)
CC(C)(C)c1cc(C(=O)NCCCn2ccnc2)cc(C(C)(C)C)c1	none (no result: Mcl1-Noxa inh, 14-3-3 Bad PPI, Mcl-1 Bim block, Mcl1 Bid PPI)
CCc1nn2c(=O)c(S(=O)(=O)Nc3ccc(C(C)C)cc3)c(C)nc2s1	none (no result: Mcl1-Noxa inh, 14-3-3 Bad PPI, Mcl-1 Bim block, Mcl1 Bid PPI)
COc1ccccc1C(=O)Nc1ccc(S(=O)(=O)Nc2cc(C)nc(C)n2)cc1	none
O=C1NC(=S)CN1c1ccccc1	MCL1-BIM inh 78.8 (no result: Mcl-1 Bim block) | Bcl-xL conf inactive | MCL1 BIM confirm inactive
Cc1ccc(NC(=S)NC(=O)c2sc3ccccc3c2Cl)c(C(=O)O)c1	none (no result: MCL1-BIM inh)
O=[N+]([O-])c1cccnc1Sc1ccc(F)cc1	none (no result: Mcl1-Noxa inh, 14-3-3 Bad PPI, Mcl-1 Bim block, Mcl1 Bid PPI)
Cc1cc(Cl)ccc1N=c1ssnc1Cl	none
CC1CN(C(=O)COC(=O)c2ccc(S(=O)(=O)N(C)C)cc2)CC(C)O1 (configuration not stated)	none (no result: Mcl1-Noxa inh, 14-3-3 Bad PPI, Mcl-1 Bim block, Mcl1 Bid PPI)
Cn1c(=O)n(CCc2ccccc2)c(=O)c2c1nc1n2CCN1Cc1ccco1	none
COc1cc(NC(=S)N2CCN(CCO)CC2)cc(OC)c1	MCL1-BIM inh 82 (no result: Mcl1-Noxa inh, 14-3-3 Bad PPI, Mcl-1 Bim block, Mcl1 Bid PPI) | Bcl-xL conf inactive | MCL1 BIM confirm inactive
CCOc1ccc(NC(=O)N2CCC(n3c(=O)[nH]c4ccccc43)CC2)cc1	none
O=C(NC1(C(F)(F)F)NC(=O)N(c2ccccc2F)C1=O)c1ccncc1 (configuration not stated)	none
CC(=O)C1=C(c2ccccc2)NC(=O)NC1c1ccc(O)c(O)c1 (configuration not stated)	MCL1-BIM inh 81.2 | Bcl-xL conf inactive | MCL1 BIM confirm inactive
OCC(Cc1ccccc1)Nc1c2ccccc2nc2ccccc12 (configuration not stated)	MCL1-BIM inh 40 | Bcl-xL conf inactive | MCL1 BIM confirm inactive
